Compounds with a hit are over-represented: about 14% of the library has one in this group of screens.
USP30 block = inhibitors of human USP30 deubiquitinase; purified USP30, Ub-rhodamine cleavage fluorescence; inhibition, % at 25 µM; hit rate 5.3% among 47,000; Ubiquitin carboxyl-terminal hydrolase 30 (Homo sapiens), Q70CQ3; AID 1645860, 2021
USP17 block = inhibitors of human USP17 deubiquitinase. Ubiquitin carboxyl-terminal hydrolase 17-like protein 5 (Homo sapiens), A8MUK1. purified USP17, Ub-rhodamine cleavage fluorescence, 3 h. inhibition, % at 50 µM. hit rate 6.5% among 47,000. AID 1645855, 2021
USP28 inh = inhibitors of human USP28 deubiquitinase; Ubiquitin carboxyl-terminal hydrolase 28 (Homo sapiens), Q96RU2; hit rate 3% among 47,000; inhibition, % at 25 µM; purified USP28, Ub-rhodamine cleavage fluorescence, 30 min
USP8 inh = inhibitors of human USP8 deubiquitinase | hit rate 4.2% among 47,000 | inhibition, % at 20 µM | Ubiquitin carboxyl-terminal hydrolase 8 (Homo sapiens), P40818 | purified USP8, Ub-rhodamine cleavage fluorescence, 30 min
Target sequence (P40818 whole entry, looked up): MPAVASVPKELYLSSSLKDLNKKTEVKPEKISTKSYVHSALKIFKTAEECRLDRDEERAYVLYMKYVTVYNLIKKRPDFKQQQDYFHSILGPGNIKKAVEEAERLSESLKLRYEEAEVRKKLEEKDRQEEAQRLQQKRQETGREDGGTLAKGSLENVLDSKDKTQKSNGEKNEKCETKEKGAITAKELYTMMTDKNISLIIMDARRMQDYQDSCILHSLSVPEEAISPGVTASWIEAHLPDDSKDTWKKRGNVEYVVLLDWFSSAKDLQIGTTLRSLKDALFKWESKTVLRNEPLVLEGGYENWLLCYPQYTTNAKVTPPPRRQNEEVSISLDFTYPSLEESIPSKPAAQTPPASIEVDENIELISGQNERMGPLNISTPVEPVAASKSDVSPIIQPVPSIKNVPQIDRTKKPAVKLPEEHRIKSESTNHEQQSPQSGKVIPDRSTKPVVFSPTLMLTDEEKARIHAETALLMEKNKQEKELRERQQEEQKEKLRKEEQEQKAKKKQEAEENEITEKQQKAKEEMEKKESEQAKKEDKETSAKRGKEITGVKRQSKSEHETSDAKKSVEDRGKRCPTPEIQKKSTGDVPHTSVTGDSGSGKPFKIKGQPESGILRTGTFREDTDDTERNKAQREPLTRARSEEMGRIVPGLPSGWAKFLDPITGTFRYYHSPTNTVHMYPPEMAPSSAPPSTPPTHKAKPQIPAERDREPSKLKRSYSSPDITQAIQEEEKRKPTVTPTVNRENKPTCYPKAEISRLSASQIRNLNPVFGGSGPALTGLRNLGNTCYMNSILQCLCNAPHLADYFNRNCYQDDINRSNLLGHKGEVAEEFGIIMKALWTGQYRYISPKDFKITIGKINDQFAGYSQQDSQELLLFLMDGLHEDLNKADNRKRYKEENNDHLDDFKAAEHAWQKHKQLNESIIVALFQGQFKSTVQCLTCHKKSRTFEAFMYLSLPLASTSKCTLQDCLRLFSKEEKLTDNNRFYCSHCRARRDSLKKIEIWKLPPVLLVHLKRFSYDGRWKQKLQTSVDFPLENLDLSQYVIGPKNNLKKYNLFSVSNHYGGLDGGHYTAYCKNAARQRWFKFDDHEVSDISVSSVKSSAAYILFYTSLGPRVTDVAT
USP10 inh = inhibitors of human USP10 deubiquitinase; Ubiquitin carboxyl-terminal hydrolase 10 (Homo sapiens), Q14694; purified USP10, Ub-rhodamine fluorescence, 60 min; inhibition, % at 20 µM; hit rate 1.1% among 47,000; AID 1645856, 2021
Of the large screens only hits and unclear results are named; the others gave an inactive call. Rule as the data show it: active = inhibition above about 30%; inactive = the rest.

COc1ccc(-c2ncc3c(=O)n(Cc4cccnc4)c(=O)n(C)c3n2)cc1	USP30 block 35.8
CCC(Cc1ccccc1)NC(=O)c1oc(=O)c2ccccc2c1-c1ccc(C)cc1 (configuration not stated)	none
CC(C)c1cc(Nc2ccc(O)cc2)n2nc(-c3cccnc3)nc2n1	none
O=C(c1cscn1)N1CCC2(CCCN2CCCc2ccccc2)C1 (configuration not stated)	none
COCCCn1cnc2c([nH]c3ccc(Br)cc32)c1=O	USP17 block 65 (no result: USP30 block, USP28 inh)
CCc1ccc(NC(=O)CN2CCCC(c3nc4ccccc4[nH]3)C2)cc1 (configuration not stated)	none
Cc1cc(=O)n(CC(=O)NCC2CCCO2)c2c1c(C)nn2-c1ccccc1 (configuration not stated)	none
Cc1cc(C(=O)CSc2nc3ccccc3[nH]2)c(C)n1C1CC1	none (no result: USP30 block, USP28 inh)
O=C1Nc2ccccc2Oc2cc(N3CCOCC3)c(S(=O)(=O)N3CCOCC3)cc21	none
O=S(=O)(c1ccccc1)N1CCC2(CC1)NCCN=C2NCc1ccc2c(c1)OCO2	none
COc1cc(C)cc2oc(=O)c(CC(=O)N[C@@H](CSCc3ccccc3)C(=O)O)c(C)c12	none
O=C(NC1CCCC1)C(c1ccc(Cl)cc1)N(Cc1ccccc1F)C(=O)c1ccco1 (configuration not stated)	USP30 block 36.9
O=C(CCn1c(=O)c2ccccc2n(Cc2ccc(F)cc2Cl)c1=O)NCc1ccco1	USP17 block 38, USP8 inh 48, USP10 inh 40
CC(=O)N1CCCC1c1nc2ccccc2n1Cc1ccc(Cl)cc1 (configuration not stated)	none
Cc1ccc(NC(=O)Cc2nc(-c3ccccn3)n[nH]2)cc1C	none
COc1cc(C)c2c(=O)c3c(oc2c1)C(=O)c1c(O)c(OC)cc(O)c1C3=O	USP17 block 71, USP28 inh 35
O=C(c1ccco1)N1CCN=C1SCc1ccc([N+](=O)[O-])cc1	USP30 block 53, USP17 block 43, USP28 inh 61
CC(OC(=O)c1ccc2c(c1)OCCO2)C(=O)NCC1CCCCC1 (configuration not stated)	USP30 block 53
Cc1ccccc1S(=O)(=O)N1CCC(c2nnc(C(=O)Nc3ccccc3)s2)CC1	none
Cc1nc(Nc2ccc(NC(=O)c3ccco3)cc2)cc(N2CCOCC2)n1	none
CCc1ccccc1C(=O)N1CCN(C2CCN(Cc3ccc4nonc4c3)CC2)C(=O)C1	none
Cc1ccc(-n2cc(-c3ccccc3)nc2S(=O)(=O)CC(=O)Nc2cccc(C)c2C)cc1	none
Cc1ccc(C)c(NC(=O)COc2coc(CN3CCc4ccccc4C3)cc2=O)c1	none
Cc1ccccc1NC(=O)Cc1nc(-c2cccnc2)n[nH]1	none
Cc1cccc(OCC(=O)Nc2cc(F)c3nc(N4CCOCC4)ccc3c2)c1	USP8 inh 60
COc1ccc(S(=O)(=O)CCc2nc(-c3cccc(-c4ccnn4C)c3)no2)cc1	none
Cc1ccc(C)c(NC(=O)NCCc2cn(C)c3ncccc23)c1	USP17 block 37
CNC(=O)N1CCc2nc(C(=O)Nc3ccncc3)sc2CC1	none
CCN1C(=O)c2cccnc2Sc2cc(NC(=O)C3CCC3)ccc21	none
O=C(C1CCCN(c2nc3ncccc3n3cccc23)C1)N1CCN(c2ccccn2)CC1 (configuration not stated)	none
CCNc1nc(SCC(C)=O)nc2sc3c(c12)CCC(C)C3 (configuration not stated)	USP30 block 34, USP17 block 58
O=C(NCCc1ccccc1Cl)c1cnc2sccn2c1=O	none
Cc1ccc2nc(C(=O)N3CCN(c4ccccn4)CC3)cn2c1	none
CC(C)CNC(=O)c1nc2c(s1)CCN(C(=O)NC(C)C)CC2	none (no result: USP30 block, USP28 inh)
COc1ccc2[nH]c3c(=O)n(Cc4cccnc4)cnc3c2c1	USP17 block 45
Cc1ccn(-c2ccc(NC(=O)C3CCCCC3)cc2)n1	USP17 block 57.1
c1cnc(-c2n[nH]c(C3CCN(C4CCNC4)CC3)n2)cn1 (configuration not stated)	USP17 block 54, USP28 inh 51
CCOC(=O)C1CCN(C(=O)CCC(=O)Nc2ccc(Oc3ccccc3)cc2)CC1	USP30 block 34
CCN1CCc2c(sc(NC(=O)CSc3ccccc3)c2C(N)=O)C1	none
CCCCCCCc1cc(O)cc(OC(=O)c2c(CCCCCCC)cc(O)cc2O[C@H]2O[C@H](C(O)CO)[C@@H](O)[C@@H]2O)c1 (some centres not stated)	USP17 block 39.6, USP28 inh 83.0
COc1ccccc1CN1CCC(c2cc(=O)[nH]c(-c3cccnc3)n2)CC1	none
Nc1nc(/C=C/c2ccc(Br)cc2)nc(-c2ccccc2O)n1	none
CN1CC(=O)N(C2CCCNC2)Cc2c(NC3Cc4ccccc4C3)ncnc21 (configuration not stated)	USP8 inh 68
CC(C)(C)C(=O)N1CCCC(c2cncc(-c3ccn[nH]3)n2)C1 (configuration not stated)	none
CCN(CC)CCn1c(NC(=O)c2ccc(S(=O)(=O)N3CCOCC3)cc2)nc2ccccc21	USP8 inh 70
O=C(Nc1ccc(OCC(=O)N2CCOCC2)cc1)c1ccc2c(c1)OCO2	USP28 inh 37
Cc1ccc(S(=O)(=O)N2CCN(c3c(C)n(C)c(=O)n(C)c3=O)CC2)cc1C	USP30 block 37
COc1ccccc1N(C(=O)Nc1ccccc1)C1=NCCC1	USP28 inh 46
N#Cc1c(-c2ccco2)ccn2nc(-c3ccc(Cl)cc3Cl)nc12	USP17 block 46, USP8 inh 43
Cc1cccc(NC(=O)c2ccc(CNC(=O)c3ccccc3)o2)c1C	none
CCOc1ccc(S(=O)(=O)N(CC(=O)NC2CCCCCC2)c2ccccc2)cc1	none
Cc1c(N2CCN(S(=O)(=O)c3ccc(F)c(F)c3)CC2)c(=O)n(C)c(=O)n1C	USP30 block 37, USP17 block 44
Cc1cccc(CC(=O)N2CCN=C2SCc2ccccc2)c1	none
Cc1oncc1C(=O)N1CCc2c(COCC3CC3)cncc2C1	none (no result: USP30 block, USP28 inh)
Oc1cc(OCCN2CCOCC2)ccc1-c1[nH]ncc1-c1ccc(Cl)cc1	USP8 inh 84
Cc1ccc(S(=O)Cc2ccc(C(=O)NCc3ccc(F)cc3)o2)cc1 (configuration not stated)	none
Cc1ccc(-c2noc(Cn3c(=O)[nH]c4cc5c(cc4c3=O)OCO5)n2)cc1	USP8 inh 55.0
Cc1cc(C)c2cc(CN(C(=O)Nc3ccc(Cl)cc3)C3CCCC3)c(=O)[nH]c2c1	USP30 block 36
Cc1cc(C2CCCN2C(=O)Cc2c(F)cccc2Cl)on1 (configuration not stated)	none
Cc1[nH]ncc1CNC(=O)c1cccc(C2CCCN(C(=O)Nc3ccccc3)C2)c1 (configuration not stated)	none
Cc1cc(C)cc(C(=O)OCC(=O)Nc2ccc3c(c2)OCCO3)c1	none
CCn1nccc1-c1cccc(-c2noc(-c3cccnc3Cl)n2)c1	none
Nc1nc(/C=C/c2ccc(Cl)cc2)nc(-c2ccccc2O)n1	USP17 block 36
COc1cccc(-c2cc(C(=O)Nc3ccccc3)[nH]n2)c1	USP30 block 35, USP17 block 39
COc1ccccc1OCc1ccc(C(=O)Nc2ccc(F)cc2C)cc1	USP17 block 53

High-throughput results as filed in PubChem.
